Inhibition data for 96 compounds are collected here from PubChem BioAssay AID504357 (The Scripps Research Institute Molecular Screening Center, 2011).

Usually inhibition stands for the drop in the measured response relative to a control, in per cent.

The structures appear in SMILES notation. Out of some 340,000 compounds screened, about 700 (0.21%) were called active. No stated cut-off is given here; in the data, active means inhibition above about 22% (passing the limit was not always enough); inactive means the rest. The list comes from a sample in which actives are over-represented; it also holds similar structures and randomly drawn compounds.

For the experiment, the target named is Mu-type opioid receptor (Homo sapiens) + Delta-type opioid receptor (Homo sapiens) (UniProt P35372+P41143). The experiment can be described thus: inverse agonists of MOR-DOR heterodimerization, primary screen, cell-based, luminescence (AID 504357).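 Further: 0% = cells with DMSO and 100% = wells without cells with DMSO.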 The following applies: cell-based MOR-DOR heterodimer luminescence, inverse agonism; at 9.3 µM; stronger effect = higher value.
Chain of Mu-type opioid receptor (Homo sapiens) + Delta-type opioid receptor (Homo sapiens) (P35372 whole entry, looked up): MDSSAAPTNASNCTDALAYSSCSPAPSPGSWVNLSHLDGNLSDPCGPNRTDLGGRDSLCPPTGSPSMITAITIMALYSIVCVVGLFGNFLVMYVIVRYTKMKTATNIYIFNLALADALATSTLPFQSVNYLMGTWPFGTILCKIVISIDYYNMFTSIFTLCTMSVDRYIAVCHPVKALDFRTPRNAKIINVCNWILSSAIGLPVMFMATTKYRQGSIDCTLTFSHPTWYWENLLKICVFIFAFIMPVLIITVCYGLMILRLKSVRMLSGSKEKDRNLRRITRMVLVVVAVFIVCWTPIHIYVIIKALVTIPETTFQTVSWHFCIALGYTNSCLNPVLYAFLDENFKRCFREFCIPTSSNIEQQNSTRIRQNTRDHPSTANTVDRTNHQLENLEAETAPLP
Chain of Mu-type opioid receptor (Homo sapiens) + Delta-type opioid receptor (Homo sapiens) (P41143 whole entry, looked up): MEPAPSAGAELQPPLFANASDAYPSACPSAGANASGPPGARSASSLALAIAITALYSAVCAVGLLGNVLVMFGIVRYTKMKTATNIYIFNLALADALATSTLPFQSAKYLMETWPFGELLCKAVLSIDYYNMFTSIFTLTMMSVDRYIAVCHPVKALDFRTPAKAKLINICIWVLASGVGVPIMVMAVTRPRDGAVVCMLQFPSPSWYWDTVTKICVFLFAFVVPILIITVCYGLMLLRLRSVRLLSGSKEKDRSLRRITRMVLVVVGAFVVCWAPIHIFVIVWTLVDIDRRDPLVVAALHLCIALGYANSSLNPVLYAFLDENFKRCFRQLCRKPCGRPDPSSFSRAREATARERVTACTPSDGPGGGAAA
Consider `CC1(C)NC(=O)N(CCOc2cccc(Oc3ccccc3)c2)C1=O`, for which the inhibition is 10.6% (inactive).

In the case of `O=C(COC(=O)Cn1cnc2ccccc2c1=O)NCC12CC3CC(CC(C3)C1)C2`, the inhibition was 0.67% (inactive).

Turning to `COc1cccc(-c2ccc(C#N)c(SCC(=O)NCCc3ccc(Cl)cc3)n2)c1`, the inhibition was -45.6% (inactive).

Take `COCC(C)OC(=O)c1c(N)n(CCCN2CCOCC2)c2nc3ccccc3nc12` (stereo unspecified): the inhibition was 10.3% (inactive).

Consider `COC(=O)C1(CCSC)NC(c2ccc(OC)cc2OC)C2C(=O)N(c3cccc(C(C)=O)c3)C(=O)C21` (stereo unspecified), for which the inhibition is 15.3% (inactive).

On to `CC(=O)c1ccc(NC(=O)CCc2nnc3ccc(NCc4ccco4)nn23)cc1`, for which the inhibition is 18.1% (inactive).

Turning to `Oc1ccc(N=Nc2nccs2)c(O)c1`, the inhibition is 37.2% (active).

In the case of `Cc1cccc(C)c1Nc1c(-c2ccccc2O)nc2ncccn12`, the inhibition is 5.45% (inactive).

Consider `O=C(NCCSc1ncc(-c2ccccc2)[nH]1)c1ccco1`, for which the inhibition was 13.1% (inactive).

Take `Cc1cccc(CC2(O)C(=O)Nc3ccccc32)n1` (stereo unspecified): the inhibition was 15.9% (inactive).

`Cc1ccc(CN(CC(=O)NCC2CCCO2)S(=O)(=O)c2ccc(C)cc2)cc1` (stereo unspecified): the inhibition was 10.1% (inactive).

Turning to `CCCCCC(=O)NC(=S)NNC(=O)c1ccc([N+](=O)[O-])cc1`, the inhibition is -3.86% (inactive).

`Cc1ccc(S(=O)(=O)NC[C@H]2O[C@@H](n3cnc4c(N)ncnc43)[C@H](O)[C@@H]2O)s1`: the inhibition was 16.3% (inactive).

On to `Cc1cccc(N=Nc2c(O)[nH]c3ccc(F)cc23)c1`, for which the inhibition is 33% (active).

Regarding `Cc1cccc2c1N(CC(=O)OC(C)C)C(=O)C2=O`, the inhibition was 67.2% (active).

As for `COc1c(C=O)c(CCN(C)C(=O)c2ccc(F)cc2)cc2c1OCO2`, the inhibition is 9.88% (inactive).

Turning to `Cc1cccc(-n2c(Cc3cc(=O)[nH]c(=O)[nH]3)nnc2SCC(=O)Nc2cccc(C(F)(F)F)c2)c1`, the inhibition is -3.78% (inactive).

On to `COC(=O)Cc1ccc(NC(=S)NCc2ccccc2)cc1`, for which the inhibition was 5.98% (inactive).

As for `O=C(C1CC(=O)N(c2ccc(F)cc2)C1)N1CCN(c2ccccc2)CC1` (stereo unspecified), the inhibition was 14% (inactive).

Take `COc1ccc(NC(=O)c2cccc3c2C(=O)N(CC2CCCO2)C3)cc1OC` (stereo unspecified): the inhibition was 16.3% (inactive).

Consider `O=C(CNC(=O)c1ccccc1Br)NCCSc1ccc(Br)cc1`, for which the inhibition was 3.63% (inactive).

As for `O=C(NCCN1CCOCC1)/C(=C/c1ccc(F)cc1)NC(=O)c1ccccc1`, the inhibition is 18.7% (inactive).

As to `Cc1cccc(NC(=O)NC2(C)CCS(=O)(=O)C2)c1` (stereo unspecified), the inhibition is -1.39% (inactive).

Regarding `Cc1ccc(NC(=S)Nc2ccc(F)cc2)cc1`, the inhibition is 9.82% (inactive).

Turning to `Cc1ccc(C(=O)CNc2ccc(F)cc2)cc1`, the inhibition was 42.7% (active).

Regarding `Cc1cccc(C2c3[nH]c4ccccc4c3CCN2C(=O)c2cc(-c3cccn3C)n[nH]2)n1` (stereo unspecified), the inhibition was -17.1% (inactive).

In the case of `CCCNC(=O)CCn1cc(-c2ccc(OC)cc2)nc1CCN`, the inhibition is 7.6% (inactive).

As for `O=C(NC1CCCCCCC1)c1cccs1`, the inhibition was -15.7% (inactive).

Take `CC1CN(S(=O)(=O)c2ccc(C(=O)NN3CCN(C)CC3)cc2)CC(C)O1` (stereo unspecified): the inhibition is -5.71% (inactive).

Regarding `CCN1CC=C2C(C#N)=C(N)C(C#N)(C#N)[C@H](c3ccoc3)[C@H]2C1`, the inhibition was -33.3% (inactive).

In the case of `COc1cc(C2C(N3C(=O)c4ccccc4C3=O)C(=O)N2c2ccc(C)c(C)c2)cc(OC)c1OC` (stereo unspecified), the inhibition is 8.56% (inactive).

For `CCc1c(Nc2ccccc2C)nc(N)[nH]c1=O`, the inhibition is 0.05% (inactive).

As for `Cc1cc(O)c(C2(O)C(=O)Nc3ccccc32)cc1C` (stereo unspecified), the inhibition is 10.4% (inactive).

As to `CCOC(=O)c1c(-n2cnnn2)sc(C)c1C`, the inhibition is 18.6% (inactive).

For `Cc1cc(C)c(S(=O)(=O)n2cc(C(C)C(N)C(=O)O)c3ccccc32)c(C)c1` (stereo unspecified), the inhibition is 8.06% (inactive).

Take `O=C(c1cc2ccccc2s1)N1CCN(c2ccccn2)CC1`: the inhibition is 5.35% (inactive).

As for `O=S(=O)(NCc1ccccc1)c1ccc(S(=O)(=O)N2CCCC2)cc1`, the inhibition is 7.6% (inactive).

Consider `COc1cc(C(C)=O)ccc1OC(=O)CN1C(=O)c2ccccc2C1=O`, for which the inhibition was 17.3% (inactive).

Turning to `O=C(CN1C(=O)C2C3C=CC(C3)C2C1=O)NCC1COc2ccccc2O1` (stereo unspecified), the inhibition is -16.6% (inactive).

Turning to `CCOC(=O)CN1C(=O)C(=O)c2cc(C)ccc21`, the inhibition is 40.6% (active).

Turning to `CCSC1=NCCN1S(=O)(=O)c1ccc(F)cc1`, the inhibition was 2.33% (inactive).

As for `COC(=O)C1=C(C(=O)OC)[C@@H]2N(C)c3ccccc3[C@@]23C[C@@H](C(=O)OC)N(C(=O)c2ccco2)C3=N1`, the inhibition is 7.48% (inactive).

For `CSc1ccc(Cl)c(C(=O)OCC(=O)N2CCNC2=O)c1`, the inhibition was 16.2% (inactive).

As to `Cc1cccc(-n2c(SCC(N)=O)nc3c(c2=O)C2(CCCCC2)Cc2ccccc2-3)c1`, the inhibition was -5.65% (inactive).

For the compound `COC(=O)Cc1c(-c2[nH]c3ccccc3c2CC(=O)OC)[nH]c2ccccc12`, the inhibition is 42.2% (active).

On to `Cc1ccc2c(c1)C(O)(CC(=O)c1cccnc1)C(=O)N2` (stereo unspecified), for which the inhibition was 37.3% (active).

Turning to `CCCNC(=O)N1CCN(C(=O)NCCC)CC1`, the inhibition is -0.22% (inactive).

`CC1CCN(C(=O)c2ccc3c(=O)n4c(nc3c2)CCCCC4)CC1`: the inhibition is -4.92% (inactive).

Take `COc1ccc(NC(=O)CCn2ccnc2)c(OC)c1`: the inhibition was 9.95% (inactive).

For `CC(c1cccnc1)N(CCN(C)C)C(=O)Nc1ccc(Cl)c(Cl)c1` (stereo unspecified), the inhibition was -197% (inactive).

Turning to `CN(c1ccccc1)S(=O)(=O)c1cc(C(=O)N2CCN(c3ncccn3)CC2)ccc1Cl`, the inhibition was 2.36% (inactive).

`NS(=O)(=O)c1ccc(N=Nc2c(O)[nH]c3ccc(Br)cc23)cc1`: the inhibition was 16.9% (inactive).

Regarding `O=C(O)c1ccc(S(=O)(=O)N2CCOCC2)o1`, the inhibition is -0.55% (inactive).

Turning to `Cc1ccc(S(=O)(=O)N(C)c2ccc(OCC(=O)NC3=NCCS3)cc2)cc1`, the inhibition was 7.13% (inactive).

Turning to `CC(C)NC(=O)CSc1nnc(COc2ccccc2Cl)o1`, the inhibition was 16.3% (inactive).

On to `O=C(/C=C/c1ccc(Cl)cc1)NCCCn1ccnc1`, for which the inhibition was 1.46% (inactive).

As for `O=C(Nc1cccc(Br)c1)C1CC(=O)N(C2CCCC2)C1` (stereo unspecified), the inhibition is -5.3% (inactive).

With `OCC[C@H]1C[C@H](O)[C@@H](O)[C@]2(CCCCO2)O1`, the inhibition is 1.27% (inactive).

As to `CCN(CC)C(=O)CN(c1cccc(OC)c1)S(=O)(=O)c1ccc(C)cc1`, the inhibition is 13% (inactive).

Turning to `CCCS(=O)(=O)C(=C1Nc2ccccc2N1)S(=O)(=O)CCC`, the inhibition was 3.81% (inactive).

As for `Cc1c(C(=O)N(Cc2ccccc2)Cc2cccnc2)cnn1-c1ccc(F)cc1`, the inhibition is 15.9% (inactive).

For `Cc1cc(=O)oc2c1c(C)nn2-c1ccc(Cl)cc1`, the inhibition is 11% (inactive).

Regarding `C[n+]1ccc(C(=O)NCc2ccccc2)cc1`, the inhibition was -0.68% (inactive).

Turning to `Cc1ccc(CN(C(=O)c2sc3ccccc3c2Cl)C2CCS(=O)(=O)C2)cc1` (stereo unspecified), the inhibition was -141% (inactive).

For the compound `COc1ccc(-n2c(O)c(C=NCC(c3ccco3)N3CCCC3)c3ccccc3c2=O)cc1OC` (stereo unspecified), the inhibition is 12.1% (inactive).

With `O=C(CCN1CCN(C/C=C/c2ccccc2)CC1)Nc1ccccc1Cl`, the inhibition is 1.43% (inactive).

Regarding `Cc1cc(Cl)c2oc(C(=O)N(C)C(C)c3ccccn3)c(C)c2c1` (stereo unspecified), the inhibition is -14% (inactive).

As for `COC(=O)[C@H]1Cc2cnoc2C[C@]1(C)C(=O)O`, the inhibition was 8.29% (inactive).

As for `O=C(c1ccco1)N1CCN(C(=O)C2CC(c3ccc(Cl)c(Cl)c3)=NO2)CC1` (stereo unspecified), the inhibition was 9.92% (inactive).

As for `COC(=O)CSc1nc2c(c(C3CC=CCC3)c1C#N)CCC2` (stereo unspecified), the inhibition was 0.33% (inactive).

As to `O/N=C(\c1ccc2c(c1)OCCO2)C1CCCCC1`, the inhibition was 10.1% (inactive).

For the compound `COc1ccc(N2CC(NS(=O)(=O)c3ccc4ccccc4c3)CC2=O)cc1` (stereo unspecified), the inhibition is 7.42% (inactive).

As to `O=C(O)C(=Cc1ccccc1[N+](=O)[O-])c1ccccc1`, the inhibition is 9.45% (inactive).

`O=C(CC(=O)c1cccnc1)c1ccccc1`: the inhibition is 13.2% (inactive).

Take `CCN(CCCNC(=O)C1CCN(S(=O)(=O)c2cnc[nH]2)CC1)c1ccccc1`: the inhibition is -0.9% (inactive).

As for `CCCOC(=O)Cc1c(O)c2ccccc2[nH]c1=O`, the inhibition was 15.1% (inactive).

Take `N#CC1=C(N)C(C#N)(C#N)[C@H](c2ccsc2)[C@H]2COCC=C12`: the inhibition is 25.7% (active).

For the compound `CCc1cccc(C)c1NS(=O)(=O)c1cc(Br)cnc1N`, the inhibition is -50.1% (inactive).

As to `O=C(CN1CCCSc2ccccc21)N1CCN(S(=O)(=O)c2cccc(F)c2)CC1`, the inhibition was 9.06% (inactive).

For the compound `N#C/C(=C/c1ccc(Cl)cc1)NC(=O)c1ccccc1`, the inhibition was -2.56% (inactive).

`CCOC(=O)CN1C(=O)C(O)(CC(=O)c2ccccn2)c2ccccc21` (stereo unspecified): the inhibition was 49.5% (active).

Take `Oc1[nH]c2ccccc2c1N=Nc1c(F)c(F)c(F)c(F)c1F`: the inhibition is 13.1% (inactive).

With `Cc1ccc(S(=O)(=O)Oc2ccc(/C=N/NC(=O)c3c(Cl)cnn3C)cc2)cc1`, the inhibition is 6.6% (inactive).

Consider `Cc1cc(C)cc(NC(=O)C2CCCN2S(=O)(=O)c2cccc3cccnc23)c1` (stereo unspecified), for which the inhibition was 7.78% (inactive).

`Cc1ccc2c(c1)C(O)(CC(=O)c1cccc(-n3cccc3)c1)C(=O)N2` (stereo unspecified): the inhibition is 17.9% (inactive).

With `CC(NC(=O)c1ccccc1)C(=O)Nc1ccccc1` (stereo unspecified), the inhibition was 19.2% (inactive).

As for `Cc1cccc(NC(=O)Cc2ccc(Br)cc2)n1`, the inhibition is 2.04% (inactive).

For `O=C1c2ccccc2C(=O)N1c1ccccc1S(=O)C(F)(F)F` (stereo unspecified), the inhibition is 1.53% (inactive).

For the compound `COc1ccccc1CN1CCCC(N2CCN(c3ccc(F)cc3)CC2)C1` (stereo unspecified), the inhibition was 8.79% (inactive).

For the compound `CNS(=O)(=O)c1ccc(N2CCCC2=O)c([N+](=O)[O-])c1`, the inhibition was -2.31% (inactive).

With `CCC1Nc2ncnc(N3CCN(c4ccccc4)CC3)c2N(Cc2ccc(Cl)cc2)C1=O` (stereo unspecified), the inhibition is 72.3% (active).

With `COc1cc(NS(=O)(=O)c2ccc3ccccc3c2)c2ncccc2c1`, the inhibition was 38.6% (active).

On to `CSc1ccccc1C(=O)OCC(=O)N1CCN(C(C)=O)CC1`, for which the inhibition was 12.6% (inactive).

On to `O=C1C(=O)N(c2ccccc2)c2ccccc21`, for which the inhibition is 47.8% (active).

Regarding `CCOc1ccc(NC(=O)c2ccc(NC(=O)C3CCCO3)cc2)cc1` (stereo unspecified), the inhibition was 12.6% (inactive).

As for `C=CCN1C(=O)C(O)(CC(=O)c2ccccn2)c2ccccc21` (stereo unspecified), the inhibition is 15.1% (inactive).
